APEX1 inh = APE1 (human) endonuclease inhibition | P27695 | recombinant APE1, TAMRA/BHQ-2 abasic DNA cleavage fluorescence | Potency, µM (series often up to 65.8 µM), hits mostly inhibitors | 350,000 compounds, 0.35% hits; also: nearly all actives have a fitted effect of over 55% in size
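APE1 at 0.75 nM preincubated 15 min at room temperature with compound. Reaction then started with 50 nM double-stranded THF-abasic substrate labelled with TAMRA/BHQ-2, and 525/598 nm fluorescence read kinetically. Activity taken as third-minus-first read difference, normalized to DMSO and NSC13755 controls.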
L3MBTL1 inh = inhibitors of human L3MBTL1. Q9Y468. AlphaScreen L3MBTL1–H3K9me1 peptide binding. Potency, µM (series often up to 57.1 µM), most hits filed as inhibitors. 230,000 compounds, 0.66% hits. AID 485360; also: nearly all actives have a fitted effect of over 60% in size
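Read-out is AlphaScreen signal from streptavidin donor and nickel chelate acceptor beads (10 ug/mL final each) bridging L3MBTL1 (50 nM) and biotinylated K9-monomethylated H3(1-15) peptide (75 nM), after 30 min compound exposure at room temperature.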
BLM inh = inhibitors of human Bloom syndrome helicase BLM; P54132; recombinant BLM DNA unwinding, fluorescence dequenching; Potency, µM (highest dose often 56.1 µM), most hits filed as inhibitors; 350,000 compounds, 0.2% hits; also: nearly all actives have a fitted effect of over 35% in size
JMJD2E inh = inhibitors of human JMJD2E histone demethylase; JMJD2E catalytic domain, FDH-coupled NADH fluorescence (FDH is formaldehyde dehydrogenase); AID 2147; 230,000 compounds, 1.6% hits; Potency, µM (top dose mostly 57.1 µM), actives largely listed as inhibitors; active = well fitted inhibition curve with a large enough effect, not every such curve was filed as active; inconclusive = small, poorly fitted or top-dose-only effect, or another doubt; inactive = no such curve, though single readings can be large or run the other way; also: nearly all actives have a fitted effect of over 50% in size
Target sequence (B2RXH2 1-337 limits assumed): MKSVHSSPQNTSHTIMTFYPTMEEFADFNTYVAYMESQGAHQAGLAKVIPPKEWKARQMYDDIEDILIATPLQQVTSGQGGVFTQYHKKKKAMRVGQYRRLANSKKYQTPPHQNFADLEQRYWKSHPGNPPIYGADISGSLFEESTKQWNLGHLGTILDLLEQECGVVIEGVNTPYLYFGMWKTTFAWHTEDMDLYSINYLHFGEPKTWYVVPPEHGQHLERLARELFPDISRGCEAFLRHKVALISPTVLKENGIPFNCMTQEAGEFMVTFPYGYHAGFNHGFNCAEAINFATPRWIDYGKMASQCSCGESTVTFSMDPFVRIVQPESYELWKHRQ
RECQ1 inh-1 = blocks DNA unwinding by human RECQ1. P46063. RECQ1 DNA unwinding, red fluorescence kinetic read. Potency, µM (highest dose often 57.3 µM), usual class: inhibitors. 240,000 compounds, 0.54% hits; also: nearly all actives have a fitted effect of over 30% in size
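RECQ1T1 50 nM; forked duplex (20 bp + 30-nt ss tails) 200 nM, ATP 2 mM final; pH 8.0, 2 mM MgCl2, 2.5 ug/ml poly(dI-dC); 15 min compound preincubation; discontinuous kinetic read over 2 h at RT.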
RECQ1 conf = confirmation of human RECQ1 helicase inhibitors; AID 2708; Potency, µM (titrated, usually from 229 µM), usual class: inhibitors; 610 compounds, 28% hits; RECQ1 helicase DNA unwinding, fluorescence; shares compounds with RECQ1 inh-1; also: nearly all actives have a fitted effect of over 45% in size
RECQ1 ADP FP = counter-screen for RECQ1 inhibitors: ADP displacement | Potency, µM (highest dose often 228 µM), most hits filed as inhibitors | ADP fluorescence polarization displacement counterscreen | 530 compounds, 27% hits | shares compounds with RECQ1 inh-1; also: nearly all actives have a fitted effect of over 45% in size
RECQ1 inh-2 = confirmation of human RECQ1 helicase inhibitors; shares compounds with RECQ1 inh-1; recombinant RECQ1 DNA unwinding, red fluorescence; Potency, µM (top dose mostly 119 µM), most hits filed as inhibitors; 1,100 compounds, 15% hits; AID 504841; also: nearly all actives have a fitted effect of over 50% in size
A number is an active result; 0 = inactive; ? = inconclusive; - = not tested or not shown; [ ] = remark or other dose. The entries come from a sample that favours hits as a whole. Unless noted, calls follow the shape of the dose curve; as a rule, active = well fitted curve in the direction sought with a large enough effect; inconclusive = small, poorly fitted or top-dose-only effect, or another doubt; inactive = no such curve, though single readings can be large; an effect the other way counts as inactive or inconclusive.

SMILES	APEX1 inh	L3MBTL1 inh	BLM inh	JMJD2E inh	RECQ1 inh-1	RECQ1 inh-2	others
CC(C)CSc1n[nH]c(N)n1	0	-	0	0	0	-
COc1ccccc1/C=C/C(=O)NNC(=O)c1cc(C)oc1C	0	0	-	-	-	-
COCC(=O)Nc1ccc(OCc2ccccc2)cc1	0	0	0	0	0	-
CCN(CC)S(=O)(=O)c1ccc2c(c1)nc(CCC(=O)O)n2CC	0	0	0	0	0	-	RECQ1 conf=0;RECQ1 ADP FP=0
Cc1nn2c(COc3ccc(NC(=O)C(C)C)cc3)nnc2c2ccccc12	0	-	0	0	?	0
CCOC(=O)c1ccc(NC(=S)N(CCCN2CCN(CC)CC2)Cc2ccco2)cc1	0	0	0	0	0	-
CCn1c(CCCOc2ccc(Cl)cc2Cl)nnc1SCC(=O)Nc1cccc(F)c1	0	0	0	0	12.6µM	0	RECQ1 conf=0;RECQ1 ADP FP=0
CCOC(=O)c1c(-c2ccc(C)o2)csc1NC(=O)CSc1nncs1	?	0	0	?	1.78µM	-	RECQ1 conf=0;RECQ1 ADP FP=0
CCCCC1=CC2=CC(=O)C(C)(OC(=O)C3CCCC3)C(=O)C2=CO1 (centres undefined)	0	-	0	0	?	79.4µM
C=C1c2c(Cl)ccc(O)c2C(O)=C2C(=O)[C@@]3(O)C(O)=C(C(N)=O)C(=O)[C@@H](N(C)C)[C@@H]3[C@@H](O)[C@H]12	-	-	0	?	3.5µM	-	RECQ1 conf=0;RECQ1 ADP FP=32µM
O=C1OC2(c3ccc(O)cc3Oc3cc(O)ccc32)c2ccccc21	28.2µM	-	35.5µM	-	31.6µM	79.4µM
O=C(Cc1cnn(-c2ccccc2)c1)c1ccc(O)c(O)c1O	?	-	0	12.6µM	3.16µM	-	RECQ1 conf=0;RECQ1 ADP FP=0
COc1ccc(-n2c(=O)c(-c3cccc(Cl)c3)nc3cncnc32)cc1	0	-	0	-	?	0
Cc1cc(C)c(OCC(=O)Nc2ccc(N3CCOCC3)cc2)c(Br)c1	0	-	0	-	-	-
CCC(C)(C)n1nnnc1C(C(C)C)N(Cc1ccco1)Cc1cc2cc3c(cc2[nH]c1=O)OCO3 (centres undefined)	0	0	0	?	0	-
O=C(O)c1cc(N(Cc2ccccc2O)Cc2ccccc2O)ccc1O	?	-	0	-	?	?
O=C(CSc1ccccc1)N/N=C/c1ccccc1O	0	0	0	?	0	-
COc1c(C(C)C)cc(NC(C)=O)cc1C(C)C	0	-	0	0	0	-
CN(C(=O)c1ccc(NC(=O)Cc2ccc(NC(=O)C3CCCN(C(=O)c4ccccc4)C3)cc2)cc1)C1CC1 (centres undefined)	0	0	-	-	-	-
COc1cccc(NC(=O)Cc2nnc(SCC(=O)NC3CCCCC3)n2C)c1	0	-	0	-	-	-
Cc1ccc(CN(C(=O)COc2c(C)cccc2C)C2CCS(=O)(=O)C2)o1 (centres undefined)	-	-	0	-	-	-
COc1cccc(/C=N/NC(=S)NC2CC3CC2C2C=CCC32)c1O (centres undefined)	0	0	0	0	0	-
CCCSC1=N/C(=C\c2ccc([N+](=O)[O-])o2)C(=O)S1	22.4µM	?	0	?	12.6µM	?	RECQ1 conf=0
Cc1ccc(S(=O)(=O)N2CCN(C(=O)c3cccc(-n4cccc4)c3)CC2)cc1	0	?	-	-	-	-
CC(Oc1ccc(F)cc1)C(O)CCN(C)C (centres undefined)	0	0	0	0	0	-
SMILES	APEX1 inh	L3MBTL1 inh	BLM inh	JMJD2E inh	RECQ1 inh-1	RECQ1 inh-2	others
O=C(NCc1ccccn1)c1cccc(NS(=O)(=O)c2ccc(Br)cc2)c1	0	0	-	-	-	-
COc1ccccc1C1CC(=O)Oc2cc3c(cc21)OCO3 (centres undefined)	31.6µM	-	0	-	35.5µM	28.2µM
Oc1ccc(CN2CCN(Cc3ccccc3)CC2)c2cccnc12	0	0	0	0	0	-
COc1ccc(NS(=O)(=O)c2ccc(O)c(NC(=O)c3cc4c(C)nn(-c5ccc(F)cc5)c4s3)c2)cc1	?	0	28.2µM	?	?	?
Cc1c2c(=O)n(-c3nc4ccccc4s3)nc-2cc(O)n1Cc1ccccc1	?	-	15.8µM	?	22.4µM	0	RECQ1 conf=44.7µM;RECQ1 ADP FP=0
Cc1ccc(S(=O)(=O)c2cc3c(=O)n4ccccc4nc3n(Cc3ccco3)c2=N)cc1	?	0[11.4 µM]	0	?	14.1µM	?
